A number with no mark means an inactive call.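 Rule for the calls: active = z-score of at least 1.8 in each of two replicates, scored against plate mean and spread of sample wells; inactive = the rest.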

The nature of the assay: viability rescue of complex I mutant cybrids, primary screen, cell-based, galactose medium, ATP luminescence (AID 1645843).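 Note: positive z means more ATP and so rescue of galactose-driven cybrid death.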 The settings on record: complex I mutant cybrid cells, 72 h, active compounds read high.
As to `Cc1ccc(-c2cc(C(=O)N(C)CCc3cnn(C)c3)cc(S(=O)(=O)N3CCOCC3)c2)s1`, the z-score was 0.925.
The result for `COC(=O)c1c(NC(=O)c2ccoc2)c2cc(NC3CCSCC3)cnc2n1CC(C)C` reads 0.98; that for `CC(C)CN1CC(OCc2cccc(F)c2)CN(C(=O)Cn2cnc3ccccc3c2=O)CC1=O` (stereo not given), -0.43.
The result for `O=C(c1nn(Cc2ccncc2)c2c1CN(Cc1ccsc1)CC2)N1CCCC1` reads 0.36; that for `CN(Cc1cscn1)C(=O)c1nn(CC2CC2)c2c1CN(C(=O)Cn1cnc3ccccc31)CC2`, -0.19.

Source of the values: PubChem BioAssay.
